The text below walks through data of PubChem BioAssay.

A short description of assay [1]: compound effects on lung adenocarcinoma cell viability – A549, calcein-AM fluorescence, 48 h, basal, profiling panel (AID 1162). As to conditions: higher = more signal.
The nature of assay [2]: compound effects on differentiated 3T3-L1 adipocyte viability – cell-based, 3T3-L1 adipocytes, calcein-AM fluorescence, 48 h, basal, profiling panel (AID 1163). Particulars: 3T3-L1 adipocytes viability, higher = more signal.
Assay [3] can be described thus: compound effects on hepatocellular carcinoma cell viability – HepG2, calcein-AM fluorescence, 48 h, basal, profiling panel (AID 1164). Particulars: higher = more signal.
Assay [4] can be described thus: compound effects on multiple myeloma cell viability – MM1S, calcein-AM fluorescence, 48 h, basal, profiling panel (AID 1165).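 Also: viability of MM1S multiple myeloma cells under basal unstimulated conditions.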 Particulars: higher = more signal.
Assay [5] can be described thus: calcein-AM signal in unstimulated myeloma cells – cell-based, calcein-AM fluorescence, 48 h, PK04 Diversity Set, profiling panel (AID 1166).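 Also: cells grown under basal conditions without added stimulus.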 As to conditions: RPMI8226 myeloma viability, higher = more signal.
Assay [6] is described as follows: JC-1 mitochondrial signal, unstimulated HepG2 cells – cell-based, JC-1 fluorescence, 24 h, 100 nL compound, profiling panel (AID 1167). Particulars: HepG2 mitochondrial potential, higher = more signal.
A short description of assay [7]: JC-1 mitochondrial signal, unstimulated adipocytes – cell-based, JC-1 fluorescence, 3T3-L1 adipocytes, 24 h, 100 nL compound, profiling panel (AID 1168). As to conditions: JC-1 mitochondrial fluorescence, higher = more signal, called active from +8 up or from −8 down.
Assay [8] is described as follows: JC-1 mitochondrial signal, unstimulated myeloma cells – cell-based, JC-1 fluorescence, RPMI8226, 24 h, 100 nL compound, profiling panel (AID 1169). Particulars: JC-1 mitochondrial potential fluorescence, higher = more signal.
Assay [9] in a line: JC-1 mitochondrial signal, unstimulated MM1S myeloma – cell-based, JC-1 fluorescence, 24 h, 100 nL compound, profiling panel (AID 1170). As to conditions: MM1S mitochondrial potential, higher = more signal.
Assay [10] can be described thus: resazurin metabolic signal in A549 cells – cell-based, resazurin fluorescence, 24 h, PK04 Diversity Set, profiling panel (AID 1171). As to conditions: A549 viability, higher = more signal, called active from +8 up or from −8 down. (Resazurin is reduced to fluorescent resorufin, in cell work by metabolically active cells.)

Activity calls are given as the source filed them.
Also: test concentration not given here.

For the compound `C[C@@]1([C@@H](NC(=O)c2ccccc2)c2ccc(-c3ccccc3)cc2)C[C@H]1C1CCCCC1`, the z-score in [1] is -1.35; in assay [2], -0.502; in [3] it was -0.687; in [4], -0.646; in [5], -1.28; in assay [6] it was -0.964. In addition, the z-score is -1.22 (inactive) in assay [7], 0.318 in [8], -0.308 in assay [9] and -1.2 (inactive) in [10].

On to `COCCOC(=O)N1C(=O)[C@@]2(c3cc(C#Cc4ccc(OC)cc4)ccc31)[C@H](C(=O)N1CCCCCCC1)[C@H]1C(=O)O[C@H](c3ccccc3)[C@H](c3ccccc3)N1[C@@H]2c1ccc(OCCO)cc1`, for which the z-score was 1.36 in [1]; 1.96 in assay [2]; 0.638 in assay [3]; -1.36 in assay [4]; 0.809 in [5]; 0.162 in [6]. Besides, the z-score is -6.15 (inactive) in [7], -0.19 in assay [8], -0.987 in assay [9] and 1.62 (inactive) in assay [10].

As to `CN(C)CCCNC(=O)[C@@]1(C)c2ccccc2C(=O)N(Cc2cc(F)cc(C(F)(F)F)c2)[C@H]1c1ccc(CO)cc1`, the z-score in assay [1] is 1.04; in [2] it was -0.0121; in assay [3], -0.746; in assay [4], -1.29; in [5] it was -0.167; in assay [6], 0.845. Moreover, the z-score was 0.235 (inactive) in assay [7], 0.521 in [8], -0.496 in [9] and 0.896 (inactive) in assay [10].

For `O=C(NCc1ccc(F)cc1)[C@H]1C[C@H]2C(=O)N[C@@H](Cc3ccccc3)C(=O)N2[C@H]1c1ccc(O)cc1`, the z-score in assay [1] is 0.0416; in assay [2], 0.17; in assay [3] it was 0.0329; in [4], -0.973; in assay [5], -0.27; in [6] it was 1.11. Also, the z-score is 0.672 (inactive) in assay [7], 0.736 in [8], 0.453 in assay [9] and 0.278 (inactive) in assay [10].

In the case of `C=CC[C@]12N=C(c3ccc(OCCCO)cc3)O[C@H]1c1ccccc1N(Cc1ccccc1)C2=O`, the z-score in assay [1] was -0.739; in assay [2], -0.082; in [3], -0.957; in [4], -3.44; in [5] it was -3.83; in [6] it was -0.433. Also, the z-score is 2.12 (inactive) in assay [7], -0.982 in assay [8], -2.48 in assay [9] and -1.48 (inactive) in assay [10].

Regarding `O=C1c2ccccc2[C@@]2(Cc3ccccc3N(CC(F)(F)F)C2=O)[C@H](c2ccc(CO)cc2)N1Cc1ccccc1Cl`, the z-score is 0.609 in [1]; 0.889 in assay [2]; -0.0395 in [3]; -0.354 in assay [4]; -0.936 in assay [5]; -0.0535 in assay [6]. Further, the z-score is -0.483 (inactive) in assay [7], -0.131 in [8], 0.165 in assay [9] and -0.142 (inactive) in assay [10].

On to `CC(C)OC(=O)C=C1C[C@@H](c2ccccc2C(F)(F)F)O[C@@H](c2ccccc2C(F)(F)F)O1`, for which the z-score in assay [1] is -0.677; in assay [2], -0.984; in [3], 0.761; in assay [4] it was 0.737; in assay [5] it was 0.217; in [6], 0.752. The z-score in [7] was 0.341 (inactive); in [8], 0.589; in assay [9], -0.541; in assay [10], 1.08 (inactive).

For `Cc1ccc(S[C@]2(C(=O)NCC(C)C)CC(=O)N(Cc3cc(C(F)(F)F)cc(C(F)(F)F)c3)[C@@H]2c2ccc(CO)cc2I)cc1`, the z-score is -0.431 in assay [1]; 0.299 in [2]; -0.588 in [3]; -3.16 in assay [4]; -2.29 in assay [5]; -0.523 in [6]. Moreover, the z-score was -0.3 (inactive) in assay [7], -0.39 in assay [8], -1.01 in assay [9] and -0.227 (inactive) in assay [10].

Regarding `COC(=O)[C@@]1(Cc2ccc(OC)cc2)[C@H]2c3cc(C(=O)N(C)C)n(Cc4cccc5ccccc45)c3C[C@H]2CN1C(=O)c1ccccc1`, the z-score is -1.62 in assay [1]; 1.26 in [2]; -0.0664 in assay [3]; -0.623 in assay [4]; -2.08 in [5]; 3.37 in [6]. The z-score in [7] is -0.669 (inactive); in [8] it was -0.127; in assay [9], -1.41; in assay [10] it was -1.92 (inactive).

For the compound `C=CCOC(=O)[C@H]1[C@@H]2C(=O)O[C@@H](c3ccccc3)[C@@H](c3ccccc3)N2[C@@H](c2ccc(OCCOC(=O)[C@@H]3C[C@@H]4C(=O)N[C@@H](CCCCN(C)C)C(=O)N4[C@@H]3c3ccc(O)cc3)cc2)[C@]12C(=O)Nc1ccc(I)cc12`, the z-score in assay [1] is -0.508; in assay [2], -0.523; in assay [3], -0.222; in assay [4], -0.397; in assay [5], -0.449; in assay [6] it was -1.65. Moreover, the z-score in assay [7] is 0.832 (inactive); in assay [8], -0.7; in [9] it was -1.6; in [10], 0.183 (inactive).

As to `CC(C)(C)C(=O)N[C@@H](c1ccc(Cl)cc1)[C@]1(C)C[C@H]1C1CCCCC1`, the z-score is -1.07 in assay [1]; 0.459 in assay [2]; -0.492 in assay [3]; -1.22 in assay [4]; -1.43 in assay [5]; 4.37 in [6]. The z-score in assay [7] was -0.594 (inactive); in assay [8] it was -0.533; in assay [9] it was 0.162; in assay [10], -0.466 (inactive).

In the case of `COCCOC(=O)N1C(=O)[C@@]2(c3ccccc31)[C@H](c1ccc(O)cc1)N1[C@H](c3ccccc3)[C@H](c3ccccc3)OC(=O)[C@H]1[C@@H]2C(=O)NC[C@H](O)c1ccccc1`, the z-score in assay [1] was 0.205; in assay [2], 1.15; in [3], 0.311; in assay [4], -0.534; in [5], -1.99; in assay [6] it was -1.02. Also, the z-score in assay [7] is -0.184 (inactive); in [8], 0.266; in assay [9], -0.142; in assay [10] it was -1.1 (inactive).

For the compound `CC(C)(C)OC(=O)CC[C@@]1(C(N)=O)N=C(c2ccc(OCCCO)cc2)O[C@@H]1c1ccccc1`, the z-score in [1] is 0.298; in [2], -0.0721; in assay [3], 0.105; in [4], 0.0092; in [5], 0.658; in assay [6], -0.318. For the same compound, the z-score in assay [7] is -0.191 (inactive); in assay [8], 0.919; in assay [9], -0.0322; in assay [10] it was 0.293 (inactive).

In the case of `CCCCC(=C=CC[C@@H](O)c1ccccc1OCCO)CCO`, the z-score in assay [1] was 0.499; in assay [2], 0.337; in [3], 0.595; in assay [4], -0.0292; in [5] it was 0.181; in [6], 0.251. The z-score in assay [7] is -0.321 (inactive); in [8], 0.11; in assay [9], 0.502; in [10] it was 0.245 (inactive).
